For part of these data: Measured potencies and affinities stand elsewhere. The source made the active and inactive calls.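 How the source made its calls, unless noted: active means fluorescence ratio normalized to control raised more than 50% in primary screen plus both repeat runs; inactive means the rest.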

Assay [1] relates to TRPC4 beta (transient receptor potential cation channel C4), mouse. In words: TRPC4 cation channel opening, retest – cell-based, Fluo4 calcium, HEK293 TRPC4beta/mu-opioid, duplicates, 10 µM, confirmation (AID 2426).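 On activation: percent rise of integrated ratio over buffer wells lacking compound which define 0%.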 Particulars: Fluo4 calcium fluorescence, at 10 µM; active compounds read high.
The test system of assay [2] is transient receptor potential cation channel C4 beta (TRPC4), mouse. The experiment in a line: TRPC4 cation channel opening, second retest – cell-based, second round, Fluo4, HEK293 TRPC4beta/mu-opioid, 1 µM, confirmation (AID 2461;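 active means primary screen active and over 50% activation in each of two duplicate runs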;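 on activation: 0% = wells without test compound as baseline of integrated fluorescence ratio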). Particulars: Fluo4 calcium fluorescence, at 1 µM; active compounds read high.
Assay [3] relates to TRPC4 (transient receptor potential cation channel C4 beta), mouse. The experiment in a line: potentiation of DAMGO EC20 TRPC4 response – cell-based, second round, Fluo-4, HEK293 TRPC4beta/mu-opioid, 1 µM, confirmation (AID 2554;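 active means primary screen hit whose fluorescence ratio, in both repeats, exceeds the weak agonist control mean by 3 SD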). Particulars: DAMGO EC20, Fluo-4 calcium flux, at 1 µM; active compounds read high. In general terms: A change in cytosolic calcium serves as a functional read-out for many receptors and channels.

Assay [4] has as its system TRPC4 beta (transient receptor potential cation channel C4), mouse. The experiment in a line: potentiation of DAMGO EC20 TRPC4 response – cell-based, Fluo-4, HEK293 TRPC4beta/mu-opioid, confirmation (AID 2555;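 active means primary screen hit whose calcium fluorescence ratio, in both repeats, exceeds the weak agonist control mean by 3 SD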). The following applies: DAMGO EC20, Fluo-4 calcium flux, at 10 µM; active compounds read high.
Assay [5] has as its target Short transient receptor potential channel 4 (Mus musculus) (UniProt Q9QUQ5). In words: blockers of DAMGO-evoked TRPC4 calcium flux – cell-based, Fluo4, HEK293 TRPC4beta/mu-opioid, confirmation (AID 2636;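 active means calcium signal cut by more than 3 SD below the full-agonist control yet still positive, in both repeats and the earlier primary screen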). The following applies: at 10 µM; active compounds read high.
The target is the same in assay [6]. In words: blockers of DAMGO-evoked TRPC4 calcium flux – cell-based, second round, Fluo4, HEK293 TRPC4beta/mu-opioid, 1 µM, confirmation (AID 2637;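 active means calcium signal ratio cut to more than 3 SD under the fully stimulated control mean yet still positive, in both repeats and the primary screen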). The following applies: at 1 µM; active compounds read high.
Assay [7] shares this target. In words: potentiation of DAMGO-evoked TRPC4 calcium signal – cell-based, HEK293 TRPC4/mu-opioid, Fluo-4 calcium, EC20 DAMGO, dose response (AID 434941;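 active means earlier screen potentiator hit that boosts the TRPC4 ion channel at some dose, with a dose response; inactive means no potentiation, no dose response, or not a prior hit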;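 further: calcium entry triggered by an EC20 dose of DAMGO at the co-expressed mu-opioid receptor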).
For assay [8] the target is unchanged. The experiment in a line: block of DAMGO-driven TRPC4 calcium entry – cell-based, HEK293 TRPC4/mu-opioid, Fluo-4 calcium, dose response (AID 434942;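 active means primary screen inhibitor hit that blocks the TRPC4 channel at some tested dose, yielding a dose curve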).
In assay [9] the target is Short transient receptor potential channel 6 (Mus musculus) (UniProt Q61143). The experiment in a line: TRPC6 blockade by TRPC4 inhibitor hits – cell-based, HEK293, membrane potential dye, duplicate, selectivity assay for TRPC4 inhibitor project, confirmation (AID 434948;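 active means active in primary screen and both duplicates, each dropping signal beyond three positive-control SD with fluorescence still positive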). The following applies: HEK293 TRPC6, membrane potential dye fluorescence, at 10 µM, stimulated with maximal-effect acetylcholine; active compounds read high.
Chain of Short transient receptor potential channel 6 (Mus musculus) (Q61143 whole entry, looked up): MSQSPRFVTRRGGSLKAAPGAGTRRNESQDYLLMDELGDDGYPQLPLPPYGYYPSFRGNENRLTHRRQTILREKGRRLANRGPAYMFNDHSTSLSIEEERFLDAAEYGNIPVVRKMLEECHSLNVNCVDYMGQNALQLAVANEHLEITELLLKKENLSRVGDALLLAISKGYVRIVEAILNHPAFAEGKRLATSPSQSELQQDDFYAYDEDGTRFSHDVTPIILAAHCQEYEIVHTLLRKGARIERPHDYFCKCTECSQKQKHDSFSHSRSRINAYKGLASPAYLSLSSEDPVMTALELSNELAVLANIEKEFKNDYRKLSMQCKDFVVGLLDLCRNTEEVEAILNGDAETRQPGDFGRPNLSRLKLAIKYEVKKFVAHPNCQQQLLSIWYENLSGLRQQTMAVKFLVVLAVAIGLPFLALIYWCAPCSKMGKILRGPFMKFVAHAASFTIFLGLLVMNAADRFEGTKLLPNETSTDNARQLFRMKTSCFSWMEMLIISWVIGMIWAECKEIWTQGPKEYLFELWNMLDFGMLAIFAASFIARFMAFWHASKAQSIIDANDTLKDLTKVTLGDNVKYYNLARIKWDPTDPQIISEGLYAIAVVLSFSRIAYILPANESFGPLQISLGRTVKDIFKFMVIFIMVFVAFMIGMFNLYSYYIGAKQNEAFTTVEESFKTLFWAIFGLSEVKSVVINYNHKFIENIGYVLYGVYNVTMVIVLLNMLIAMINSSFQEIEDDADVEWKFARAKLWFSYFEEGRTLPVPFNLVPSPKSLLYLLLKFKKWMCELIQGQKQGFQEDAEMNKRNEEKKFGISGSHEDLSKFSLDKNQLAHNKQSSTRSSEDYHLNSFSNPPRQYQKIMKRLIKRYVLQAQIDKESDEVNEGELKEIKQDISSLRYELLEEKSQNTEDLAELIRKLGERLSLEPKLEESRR

Assay [10] has the same target. The experiment in a line: TRPC6 opening by TRPC4 activator hits – cell-based, HEK293, membrane potential dye, duplicate, selectivity assay for TRPC4 activator project, confirmation (AID 434950;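 active means membrane potential signal rise above negative control mean plus 3 SD in both duplicates, also active in the earlier TRPC4 screen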;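 on activation: 0% = buffer only wells and 100% = acetylcholine maximal-effect wells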). Particulars: HEK293 TRPC6, membrane potential fluorescence, at 10 µM; activation: active compounds read high; outcome: activation.
For assay [11] the target is unchanged. The experiment in a line: positive modulators of mouse TRPC6 channel – HEK293 cells, membrane potential dye, duplicate, selectivity assay for TRPC4 potentiator project, confirmation (AID 434952;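 active means compound raising the membrane signal above positive-control mean plus 3 SD in both repeats, and a primary screen hit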). Particulars: HEK293 TRPC6, membrane potential dye fluorescence, at 10 µM, maximal acetylcholine added after compound; active compounds read high.
Assay [12] deals with Short transient receptor potential channel 4 (Mus musculus) (UniProt Q9QUQ5). In words: calcium flux activators in TRPC4/5HT1a cells, counter-screen for TRPC4 activator project, cell-based, second counter screen, HEK293 TRPC4/5HT1a, Fluo-4 (AID 434977;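 active means calcium signal rise above buffer-control mean plus 5 SD in both duplicates, and also a hit in the primary screen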;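 on activation: plate controls were assay buffer for no effect and maximal serotonin response for full effect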). The following applies: Fluo-4 calcium flux, at 10 µM; active compounds read high.
Chain of Short transient receptor potential channel 4 (Mus musculus) (Q9QUQ5 whole entry, looked up): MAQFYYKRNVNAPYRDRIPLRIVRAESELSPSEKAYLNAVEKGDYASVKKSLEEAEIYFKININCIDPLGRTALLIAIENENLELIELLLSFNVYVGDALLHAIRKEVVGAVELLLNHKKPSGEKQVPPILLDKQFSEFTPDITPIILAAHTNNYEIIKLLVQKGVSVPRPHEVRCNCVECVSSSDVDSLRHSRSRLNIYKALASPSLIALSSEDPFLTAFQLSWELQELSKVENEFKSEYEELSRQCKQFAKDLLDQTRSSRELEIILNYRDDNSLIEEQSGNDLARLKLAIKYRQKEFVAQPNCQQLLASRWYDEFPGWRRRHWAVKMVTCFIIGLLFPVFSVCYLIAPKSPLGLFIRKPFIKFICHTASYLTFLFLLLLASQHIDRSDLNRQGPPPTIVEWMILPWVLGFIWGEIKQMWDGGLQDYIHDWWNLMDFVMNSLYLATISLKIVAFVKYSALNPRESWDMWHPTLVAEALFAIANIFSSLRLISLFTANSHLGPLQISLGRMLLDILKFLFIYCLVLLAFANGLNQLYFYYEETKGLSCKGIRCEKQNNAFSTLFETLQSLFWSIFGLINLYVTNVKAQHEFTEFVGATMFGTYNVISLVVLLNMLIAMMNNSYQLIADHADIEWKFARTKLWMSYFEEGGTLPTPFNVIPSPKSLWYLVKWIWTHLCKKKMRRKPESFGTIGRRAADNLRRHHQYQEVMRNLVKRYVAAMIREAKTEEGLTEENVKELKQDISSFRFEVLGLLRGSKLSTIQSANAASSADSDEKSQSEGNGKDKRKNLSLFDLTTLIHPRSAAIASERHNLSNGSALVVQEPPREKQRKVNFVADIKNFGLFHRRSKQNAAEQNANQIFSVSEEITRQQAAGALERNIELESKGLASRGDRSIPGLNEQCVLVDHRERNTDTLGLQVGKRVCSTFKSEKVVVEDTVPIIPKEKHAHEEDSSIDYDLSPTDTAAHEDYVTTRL
Assay [13] in a line: serotonin-gated TRPC4 signal block – cell-based, second counter screen, HEK293 TRPC4/5HT1a, Fluo-4, counter-screen for TRPC4 inhibitor project, confirmation (AID 434978;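 active means primary screen active whose calcium signal fell more than 3 SD beyond the full-serotonin control mean in both duplicate plates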;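 further: serotonin given first at submaximal then at maximal dose after compound preincubation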). The following applies: Fluo-4 calcium flux, at 10 µM, serotonin added to trigger calcium flux; active compounds read high. (In general: Counterscreens check selectivity or assay interference.)
The subject of assay [14] is TRPC4 (mouse), co-expressed with 5HT1a in HEK293. The experiment in a line: enhancement of serotonin-evoked TRPC4 response – cell-based, second counter screen, HEK293 TRPC4/5HT1a, Fluo-4, counter-screen for TRPC4 potentiator project, confirmation (AID 434979;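 active means signal rise over 3 SD above mean of control wells given weak agonist, in both repeats and first screen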). Particulars: Fluo-4 calcium flux, at 10 µM, serotonin added at its EC20 dose; active compounds read high.
Assay [15] can be described thus: nonspecific calcium rise without TRPC4 – cell-based, HEK293 mu-opioid receptor line, counter-screen for TRPC4 activator project, confirmation (AID 449723;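 active means hit in primary screen, with calcium signal over 5 SD above buffer well mean in both duplicates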;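 further: counter screen cells carry the mu-opioid receptor alone and lack TRPC4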). The following applies: HEK293 mu-opioid cells, Fluo-4 calcium fluorescence, at 10 µM; active compounds read high.
A short description of assay [16]: nonspecific potentiation of DAMGO calcium response – cell-based, HEK293 mu-opioid receptor line, counter-screen for TRPC4 allosteric potentiator project, confirmation (AID 449724;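 active means calcium signal rise more than 3 SD above the low-dose agonist control mean, in both duplicate plates and the primary screen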;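 further: HEK293 cells carrying mu-opioid receptor only with no TRPC4 channel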). Particulars: HEK293 mu-opioid receptor cells, Fluo-4 calcium flux, at 10 µM, compound added before EC20 DAMGO stimulus; active compounds read high.

On to `COc1ccc(C(CNC(=O)c2cc(SC)ccc2Cl)N(C)C)cc1` (stereo not given), for which the activation in assay [1] is 103% (active); in assay [2], 77% (active); in assay [10], 65% (active). Besides, the outcome in assay [3], in [4], in [5], in assay [6], in assay [7] and in assay [8] was inactive. The compound was called inactive in assay [9], in assay [11], in assay [12], in assay [13], in assay [14] and in assay [15]. The result in assay [16] was inactive.
On to `CCC1(c2ccc(F)cc2)NC(=O)N(CC(=O)c2cc(C)n(C3CC3)c2C)C1=O` (stereo not given), for which the result in assay [1], in assay [2], in [3], in assay [5], in assay [6] and in assay [7] was inactive. The result in [8], in [9], in assay [10], in assay [11], in assay [13] and in [16] was inactive. For the same compound, the potentiation was 16% (active) in assay [4] and 24.5% (active) in [14]. The activation in [12] was 27% (active); in assay [15], 13.8% (active).
On to `CC(C)c1ccc(NC(=S)N(C)CCc2ccccn2)cc1`, for which the outcome in assay [1], in assay [2], in assay [3], in assay [4], in [5] and in assay [6] was inactive. Moreover, the result in assay [7], in [8], in assay [9], in assay [10], in assay [11] and in assay [13] was inactive. The result in assay [14], in [15] and in assay [16] was inactive. In addition, the activation in assay [12] was 25.6% (active).
For `CCOC(=O)C1(CCOc2ccccc2)CCN(Cc2ccc(OC)c(O)c2)CC1`, the activation is 207% (active) in assay [1], 80% (active) in assay [2] and 66.5% (active) in [10]. Besides, the result in assay [3], in assay [4], in [5], in assay [6], in assay [7] and in assay [8] was inactive. In addition, the call in assay [9], in assay [11], in [12], in [13], in assay [14] and in assay [15] was inactive. Besides, in [16], the result was inactive.
Consider `Cc1cc(OCCCn2ccnc2)ccc1[N+](=O)[O-]`, for which the activation in [1] was 134% (active). In addition, the outcome in assay [2], in assay [3], in [4], in assay [5], in assay [6] and in [7] was inactive. The result in assay [8], in [9], in assay [10], in [11], in assay [12] and in assay [13] was inactive. Also, the outcome in [15] and in [16] was inactive. Moreover, in assay [14], the potentiation is 18.2% (active).
For `C#Cc1cccc(C(=O)NC2CCCN(C3Cc4ccccc4C3)C2)c1` (stereo not given), the activation in assay [1] was 191% (active); in assay [2] it was 94% (active); in assay [10], 59% (active); in assay [12] it was 111% (active). Besides, the outcome in assay [3], in assay [4], in [5], in [6], in assay [7] and in assay [8] was inactive. Besides, the outcome in assay [9], in assay [11], in [13], in [14], in [15] and in assay [16] was inactive.
Turning to `OCCNCCSc1ccc(Cl)cc1`, the values for the activation in assay [1], in assay [10] and in [12] were 82% (active), 39.5% (active) and 22.3% (active), respectively. Also, the result in assay [2], in assay [3], in assay [4], in [5], in [6] and in [7] was inactive. For the same compound, the outcome in assay [8], in [9], in assay [11], in [13], in assay [14] and in assay [15] was inactive. The outcome in assay [16] was inactive.
`Cc1ccccc1NC(=S)NCCc1ccccn1`: the figures for the activation in assay [1] and in assay [12] were 143% (active) and 56.5% (active), respectively. Also, the outcome in [2], in assay [3], in assay [4], in [5], in [6] and in assay [7] was inactive. The result in [8], in assay [9], in assay [10], in assay [11], in [13] and in assay [14] was inactive. The outcome in [15] and in [16] was inactive.
Consider `CN(C)CCCN(C(=O)c1ccc(S(=O)(=O)N(C)C2CCCCC2)cc1)c1nc2ccc(F)cc2s1`, for which the activation in [1] was 155% (active); in [12] it was 5.36% (active). The result in [2], in assay [3], in [4], in assay [5], in assay [6] and in [7] was inactive. In addition, the outcome in assay [8], in assay [9], in assay [10], in assay [11], in assay [13] and in [14] was inactive. Besides, the result in [15] and in [16] was inactive.
With `Cc1ccc2c(C)c(C(=O)N(Cc3cccs3)C3CCS(=O)(=O)C3)oc2c1` (stereo not given), the result in assay [1], in [2], in assay [3], in assay [4], in assay [5] and in [6] was inactive. Further, the result in assay [7], in [8], in [9], in assay [11], in assay [12] and in assay [13] was inactive. Further, the outcome in [14], in assay [15] and in assay [16] was inactive. Besides, the activation in assay [10] is 34.5% (active).
Consider `CC1CC(C)CN(CCCNC(=O)COc2cc(=O)n(C)c3ccccc23)C1` (stereo not given), for which the activation in [1] was 88% (active); in assay [2], 80% (active); in assay [12] it was 23.2% (active). Also, the result in [3], in assay [4], in assay [5], in assay [6], in assay [7] and in assay [8] was inactive. The outcome in assay [9], in assay [10], in [11], in assay [13], in assay [15] and in assay [16] was inactive. In addition, the potentiation in assay [14] is 26.9% (active).
Regarding `CN(C)CCN(C(=O)c1cccc2ccccc12)c1nc2cc3c(cc2s1)OCO3`, the outcome in assay [1], in [2], in assay [3], in [4], in [5] and in assay [6] was inactive. Also, the outcome in [7], in [8], in assay [9], in [10], in assay [11] and in assay [12] was inactive. Moreover, the result in assay [13], in assay [14], in assay [15] and in assay [16] was inactive.
As to `CCN(c1ccccc1)S(=O)(=O)c1ccc(C(=O)N(CCCN(C)C)c2nc3cc4c(cc3s2)OCO4)cc1`, in assay [1], the activation is 99% (active). For the same compound, the outcome in assay [2], in assay [3], in assay [4], in [5], in assay [6] and in [7] was inactive. Further, the outcome in assay [8], in assay [9], in assay [10], in [11], in [12] and in assay [13] was inactive. Moreover, the result in assay [14], in [15] and in assay [16] was inactive.
As for `c1ccc2c(c1)CCN(c1ncnc3c1[nH]c1ccccc13)C2`, the outcome in assay [1], in assay [2], in assay [3], in assay [4], in [5] and in [6] was inactive. Further, the outcome in assay [7], in assay [8], in [9], in [10], in assay [11] and in assay [12] was inactive. Moreover, the outcome in [13], in assay [14], in assay [15] and in assay [16] was inactive.
Regarding `FC(F)(F)c1cnc(N2CCCN(C(=S)Nc3ccccc3)CC2)c(Cl)c1`, the activation in [1] was 208% (active); in assay [2], 62% (active); in assay [12] it was 84.8% (active). The outcome in [3], in assay [4], in [5], in [6], in assay [7] and in assay [8] was inactive. For the same compound, the call in assay [9], in assay [10], in assay [11], in assay [13], in assay [14] and in [15] was inactive. Moreover, the result in assay [16] was inactive.

The values above are taken from PubChem BioAssay.
